Measured values taken from the supplement of paper PMC10849652.
Of roughly 8,800 targets only a part is listed; those with a hit were picked by preference. About 0.5% of all pairs of compound and target were hits. Values without a mark were called inactive.

What was measured:
Experiment in all cases: log2 fold change, soluble protein after heating vs DMSO (PISA); higher = thermal stabilisation; K562 lysate, 10 uM; active = over 0.2 and 3.5 SD of the protein, either way, in both replicates (recomputed)
ibrutinib = compound: C=CC(=O)N1CCC[C@@H](n2nc(-c3ccc(Oc4ccccc4)cc3)c3c(N)ncnc32)C1 [ibrutinib]
In short: (§1)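 Soluble protein was defined as the supernatant remaining after 21,000xg for 90 min, following pooling of heated aliquots and adjustment to 0.5% NP-40 at 4°C. Before that, crude K562 extract at 1 mg/mL protein in PBS pH 7.4 with 1 mM MgCl2 was treated with 10 μM compound for 30 min and heated for 3 min across 48°C-58°C. Quantification used TMTpro 16plex LC-MS/MS with channel sums equalised, and values are log-two fold changes in thermal stability relative to solvent controls from duplicates.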

[1] = compound: CC(=O)c1cnc2ccc(-c3cc(Cl)c(O)c(Cl)c3)nc2c1N[C@H]1CC[C@H](CN(C)C)CC1
In short: as §1

ralimetinib = compound: CC(C)(C)Cn1c(N)nc2ccc(-c3[nH]c(C(C)(C)C)nc3-c3ccc(F)cc3)nc21 [ralimetinib]
In short: as §1

[2] = compound: CC(C)(O)CC(=O)NCCn1ccc2ncnc(Nc3ccc(Oc4cccc(C(F)(F)F)c4)c(Cl)c3)c21
In short: as §1

[3] = compound: CC(C)C1=C2N=C(C=C(N2N=C1)NCC3=CC=CC=C3)NCCCCCCN
In short: as §1

[4] = compound: CC1=C(C(CC(=O)N1)C2=CC=C(C=C2)C(F)(F)F)C(=O)NC3=C(C=C4C(=C3)C=NN4)F
In short: as §1

[5] = compound: CC1=C(C2=C(C=C1)C(=O)C3=CC=CC=C3N2CCCN)C
In short: as §1

[6] = compound: CC1=C(C=C(C=C1)NC(=O)C2=CC(=CC=C2)C(C)(C)C#N)NC3=CC4=C(C=C3)N=CN(C4=O)C
In short: as §1

[7] = compound: CC1=C(C=C(C=C1)NC(=O)C2=CC(=CC=C2)N(C)C)NC(=O)C3=CC=C(C=C3)O
In short: as §1

[8] = compound: CC1=CC=C(C=C1)SC2=C3C=C(SC3=CN=C2)C(=O)N
In short: as §1

vemurafenib = compound: CCCS(=O)(=O)Nc1ccc(F)c(C(=O)c2c[nH]c3ncc(-c4ccc(Cl)cc4)cc23)c1F [vemurafenib]
In short: as §1

[9] = compound: CCCS(=O)(=O)Nc1ccc(F)c(C(=O)c2c[nH]c3ncc(Cl)cc23)c1F
In short: as §1

barasertib = compound: CCN(CCCOc1ccc2c(Nc3cc(CC(=O)Nc4cccc(F)c4)[nH]n3)ncnc2c1)CCOP(=O)(O)O [barasertib]
In short: as §1

[10] = compound: CC[C@@H]1C(=O)N(C)c2cnc(Nc3ccc(C(=O)NC4CCN(C)CC4)cc3OC)nc2N1C1CCCC1
In short: as §1

volasertib = compound: CC[C@@H]1C(=O)N(C)c2cnc(Nc3ccc(C(=O)N[C@H]4CC[C@H](N5CCN(CC6CC6)CC5)CC4)cc3OC)nc2N1C(C)C [volasertib]
In short: as §1

[11] = compound: CCn1c(C(=O)N(C2CC2)C2CC2)cc2c3c(ncn3C)c(Nc3cc(C)n(C)n3)nc21
In short: as §1

[12] = compound: CCn1cc(-c2ccnc3[nH]c(-c4cccc(CN(C)C)c4)cc23)c(-c2ccc(NC(=O)N(C)C)cc2)n1
In short: as §1

[13] = compound: CN1CCC(CNc2ccc3ncc(-c4cccc(OC(F)(F)F)c4)n3n2)CC1
In short: as §1

saracatinib = compound: CN1CCN(CCOc2cc(OC3CCOCC3)c3c(Nc4c(Cl)ccc5c4OCO5)ncnc3c2)CC1 [saracatinib]
In short: as §1

sotrastaurin = compound: CN1CCN(c2nc(C3=C(c4c[nH]c5ccccc45)C(=O)NC3=O)c3ccccc3n2)CC1 [sotrastaurin]
In short: as §1

Chain of UniProt Q8N4N3 (Q8N4N3 whole entry, looked up): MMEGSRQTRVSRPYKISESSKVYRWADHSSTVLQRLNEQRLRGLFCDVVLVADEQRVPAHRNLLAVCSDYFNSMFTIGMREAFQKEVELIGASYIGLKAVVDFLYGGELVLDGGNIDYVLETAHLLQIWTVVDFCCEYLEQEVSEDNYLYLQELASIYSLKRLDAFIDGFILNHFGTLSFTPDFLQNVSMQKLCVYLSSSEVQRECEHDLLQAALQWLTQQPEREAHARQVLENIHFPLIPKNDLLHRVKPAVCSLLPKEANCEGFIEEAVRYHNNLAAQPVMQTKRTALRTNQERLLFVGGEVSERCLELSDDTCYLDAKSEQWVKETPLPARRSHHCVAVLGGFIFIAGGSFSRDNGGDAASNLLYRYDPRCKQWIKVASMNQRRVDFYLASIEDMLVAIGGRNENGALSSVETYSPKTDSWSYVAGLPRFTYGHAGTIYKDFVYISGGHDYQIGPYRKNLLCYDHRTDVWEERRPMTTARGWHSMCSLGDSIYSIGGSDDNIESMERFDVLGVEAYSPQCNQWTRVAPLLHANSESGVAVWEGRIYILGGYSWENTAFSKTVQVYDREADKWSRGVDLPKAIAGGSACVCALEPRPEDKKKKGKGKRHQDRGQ
Chain of UniProt Q07866 (Q07866 whole entry, looked up): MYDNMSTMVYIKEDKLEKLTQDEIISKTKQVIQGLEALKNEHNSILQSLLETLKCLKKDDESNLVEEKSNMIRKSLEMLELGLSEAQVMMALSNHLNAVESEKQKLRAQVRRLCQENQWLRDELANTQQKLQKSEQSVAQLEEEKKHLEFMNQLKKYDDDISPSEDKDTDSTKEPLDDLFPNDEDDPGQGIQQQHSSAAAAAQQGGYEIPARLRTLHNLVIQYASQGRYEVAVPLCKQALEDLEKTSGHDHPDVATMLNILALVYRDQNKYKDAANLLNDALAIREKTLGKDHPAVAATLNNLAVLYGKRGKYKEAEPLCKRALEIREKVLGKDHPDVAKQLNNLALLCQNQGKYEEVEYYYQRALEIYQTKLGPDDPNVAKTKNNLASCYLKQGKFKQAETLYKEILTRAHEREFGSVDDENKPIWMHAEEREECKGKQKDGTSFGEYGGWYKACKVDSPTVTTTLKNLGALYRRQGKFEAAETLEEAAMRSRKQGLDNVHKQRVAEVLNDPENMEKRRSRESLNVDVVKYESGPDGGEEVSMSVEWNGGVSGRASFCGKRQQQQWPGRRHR
Chain of UniProt P40692 (P40692 whole entry, looked up): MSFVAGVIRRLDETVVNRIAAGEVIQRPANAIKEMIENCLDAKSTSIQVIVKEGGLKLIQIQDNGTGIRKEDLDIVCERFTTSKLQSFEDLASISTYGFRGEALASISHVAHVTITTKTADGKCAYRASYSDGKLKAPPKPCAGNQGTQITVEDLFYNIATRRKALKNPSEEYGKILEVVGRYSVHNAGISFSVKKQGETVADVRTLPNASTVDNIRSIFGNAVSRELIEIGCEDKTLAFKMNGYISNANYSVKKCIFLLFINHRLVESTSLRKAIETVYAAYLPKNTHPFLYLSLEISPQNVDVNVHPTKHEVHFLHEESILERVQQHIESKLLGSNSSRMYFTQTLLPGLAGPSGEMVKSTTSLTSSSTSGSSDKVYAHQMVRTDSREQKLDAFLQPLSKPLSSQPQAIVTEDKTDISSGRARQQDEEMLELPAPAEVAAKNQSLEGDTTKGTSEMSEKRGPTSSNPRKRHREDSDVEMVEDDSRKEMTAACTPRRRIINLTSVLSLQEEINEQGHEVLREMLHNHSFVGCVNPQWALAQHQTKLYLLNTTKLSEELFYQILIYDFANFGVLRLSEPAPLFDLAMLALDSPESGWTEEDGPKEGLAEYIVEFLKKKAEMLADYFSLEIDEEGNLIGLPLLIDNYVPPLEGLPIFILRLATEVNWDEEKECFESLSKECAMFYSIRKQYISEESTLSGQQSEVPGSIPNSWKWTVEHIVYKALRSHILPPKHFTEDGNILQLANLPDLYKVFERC
Chain of UniProt O15021 (O15021 whole entry, looked up): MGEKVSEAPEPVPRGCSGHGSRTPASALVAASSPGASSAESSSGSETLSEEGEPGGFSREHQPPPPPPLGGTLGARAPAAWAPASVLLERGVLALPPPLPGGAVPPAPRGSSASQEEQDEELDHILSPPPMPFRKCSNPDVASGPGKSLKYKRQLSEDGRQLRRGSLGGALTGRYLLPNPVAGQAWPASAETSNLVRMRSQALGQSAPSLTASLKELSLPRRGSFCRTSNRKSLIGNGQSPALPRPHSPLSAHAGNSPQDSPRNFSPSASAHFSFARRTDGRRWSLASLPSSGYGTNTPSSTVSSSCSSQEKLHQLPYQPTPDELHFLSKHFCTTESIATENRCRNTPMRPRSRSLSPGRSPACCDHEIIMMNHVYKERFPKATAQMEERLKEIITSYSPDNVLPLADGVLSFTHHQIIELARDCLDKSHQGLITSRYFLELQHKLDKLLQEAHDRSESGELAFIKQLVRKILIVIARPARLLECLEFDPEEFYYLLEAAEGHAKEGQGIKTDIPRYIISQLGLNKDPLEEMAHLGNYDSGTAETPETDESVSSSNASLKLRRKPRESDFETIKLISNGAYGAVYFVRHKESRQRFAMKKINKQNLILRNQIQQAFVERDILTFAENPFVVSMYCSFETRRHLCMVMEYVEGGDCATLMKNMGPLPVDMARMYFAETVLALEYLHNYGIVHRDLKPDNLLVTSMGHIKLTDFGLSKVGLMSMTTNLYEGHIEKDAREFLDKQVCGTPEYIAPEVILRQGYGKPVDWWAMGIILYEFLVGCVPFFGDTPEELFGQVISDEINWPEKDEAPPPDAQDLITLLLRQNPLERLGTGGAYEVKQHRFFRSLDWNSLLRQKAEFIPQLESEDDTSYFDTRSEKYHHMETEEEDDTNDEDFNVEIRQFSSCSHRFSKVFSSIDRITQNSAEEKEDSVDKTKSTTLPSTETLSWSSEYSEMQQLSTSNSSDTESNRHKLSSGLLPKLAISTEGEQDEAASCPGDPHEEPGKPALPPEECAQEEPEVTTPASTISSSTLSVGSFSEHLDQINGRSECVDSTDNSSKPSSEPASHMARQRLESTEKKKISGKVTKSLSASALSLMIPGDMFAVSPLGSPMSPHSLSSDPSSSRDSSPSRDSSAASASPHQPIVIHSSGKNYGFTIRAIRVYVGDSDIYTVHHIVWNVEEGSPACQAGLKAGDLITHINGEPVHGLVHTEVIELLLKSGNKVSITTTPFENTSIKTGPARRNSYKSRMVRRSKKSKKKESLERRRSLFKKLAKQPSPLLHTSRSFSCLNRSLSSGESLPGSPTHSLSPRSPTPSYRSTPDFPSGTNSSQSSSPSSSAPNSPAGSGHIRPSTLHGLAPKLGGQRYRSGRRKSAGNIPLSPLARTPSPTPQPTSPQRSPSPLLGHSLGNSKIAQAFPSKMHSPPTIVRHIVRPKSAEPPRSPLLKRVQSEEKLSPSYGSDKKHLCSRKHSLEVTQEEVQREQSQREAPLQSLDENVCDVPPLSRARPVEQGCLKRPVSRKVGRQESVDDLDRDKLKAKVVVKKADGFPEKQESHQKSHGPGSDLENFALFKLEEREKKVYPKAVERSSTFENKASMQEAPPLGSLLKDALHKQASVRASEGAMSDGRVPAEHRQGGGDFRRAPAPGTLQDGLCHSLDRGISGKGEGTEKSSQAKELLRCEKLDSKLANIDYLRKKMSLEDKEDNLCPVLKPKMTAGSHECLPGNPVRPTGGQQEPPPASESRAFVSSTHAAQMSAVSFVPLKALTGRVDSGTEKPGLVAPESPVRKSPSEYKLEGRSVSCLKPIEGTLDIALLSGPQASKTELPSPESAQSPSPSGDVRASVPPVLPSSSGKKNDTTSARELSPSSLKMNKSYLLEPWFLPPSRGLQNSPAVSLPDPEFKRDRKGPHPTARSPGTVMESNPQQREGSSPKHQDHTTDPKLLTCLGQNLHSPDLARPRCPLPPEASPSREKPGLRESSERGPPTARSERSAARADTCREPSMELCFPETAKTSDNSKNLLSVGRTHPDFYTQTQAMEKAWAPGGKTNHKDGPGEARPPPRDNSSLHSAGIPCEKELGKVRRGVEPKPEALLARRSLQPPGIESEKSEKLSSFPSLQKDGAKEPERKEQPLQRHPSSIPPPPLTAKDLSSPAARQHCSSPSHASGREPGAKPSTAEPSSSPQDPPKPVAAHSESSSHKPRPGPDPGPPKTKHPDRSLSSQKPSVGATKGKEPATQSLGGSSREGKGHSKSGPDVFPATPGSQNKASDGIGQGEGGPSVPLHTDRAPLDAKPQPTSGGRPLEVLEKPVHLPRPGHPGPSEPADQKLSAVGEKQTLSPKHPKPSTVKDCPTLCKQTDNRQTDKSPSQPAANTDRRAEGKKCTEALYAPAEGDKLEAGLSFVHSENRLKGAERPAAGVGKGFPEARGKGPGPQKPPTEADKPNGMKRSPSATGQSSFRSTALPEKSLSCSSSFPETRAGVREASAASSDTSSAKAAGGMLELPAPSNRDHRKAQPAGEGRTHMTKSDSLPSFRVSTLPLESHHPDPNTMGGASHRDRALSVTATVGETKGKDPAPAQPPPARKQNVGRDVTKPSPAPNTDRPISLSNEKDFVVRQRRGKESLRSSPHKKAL
Chain of UniProt P27361 (P27361 whole entry, looked up): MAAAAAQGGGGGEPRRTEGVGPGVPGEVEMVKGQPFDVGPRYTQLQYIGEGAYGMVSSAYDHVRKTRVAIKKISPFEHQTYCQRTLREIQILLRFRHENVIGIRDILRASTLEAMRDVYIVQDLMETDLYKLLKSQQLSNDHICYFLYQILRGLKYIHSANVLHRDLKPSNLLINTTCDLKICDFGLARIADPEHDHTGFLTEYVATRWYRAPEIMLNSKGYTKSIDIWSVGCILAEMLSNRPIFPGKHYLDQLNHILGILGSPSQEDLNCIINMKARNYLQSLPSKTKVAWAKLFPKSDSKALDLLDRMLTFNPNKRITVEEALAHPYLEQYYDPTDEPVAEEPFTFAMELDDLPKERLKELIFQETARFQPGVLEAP
Chain of UniProt Q9BTT4 (Q9BTT4 whole entry, looked up): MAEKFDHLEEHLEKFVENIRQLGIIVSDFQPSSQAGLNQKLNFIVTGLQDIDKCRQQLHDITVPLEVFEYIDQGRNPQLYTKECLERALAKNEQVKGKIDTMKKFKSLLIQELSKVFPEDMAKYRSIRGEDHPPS

Target | log2 fold change (ibrutinib) | log2 fold change [1] | log2 fold change (ralimetinib) | log2 fold change [2] | log2 fold change [3] | log2 fold change [4] | log2 fold change [5] | log2 fold change [6] | log2 fold change [7] | log2 fold change [8] | log2 fold change (vemurafenib) | log2 fold change [9] | log2 fold change (barasertib) | log2 fold change [10] | log2 fold change (volasertib) | log2 fold change [11] | log2 fold change [12] | log2 fold change [13] | log2 fold change (saracatinib) | log2 fold change (sotrastaurin)
KIF21A isoform 5 (UniProt Q7Z4S6) | 0.027 | -0.002 | 0.015 | 0 | 0.002 | 0.034 | -0.031 | 0.025 | 0.014 | 0.024 | 0.03 | 0.041 | 0.005 | -0.038 | -0.026 | -0.025 | 0.165 | -0.101 | 0.037 | 0.017
MAPK6 (UniProt Q16659) | 0.07 | 0.025 | 0.004 | -0.05 | 0.012 | 0 | 0 | -0.006 | 0.029 | 0.021 | 0.006 | 0.001 | 0.047 | 0.034 | -0.001 | -0.029 | 0.221 (active) | -0.02 | -0.014 | 0.014
MLH1 (UniProt P40692) | 0.01 | -0.009 | 0.02 | -0.035 | -0.018 | 0.017 | -0.055 | 0.014 | -0.006 | 0.03 | 0.042 | -0.039 | 0.014 | 0.013 | -0.002 | 0.014 | -0.029 | -0.023 | 0.051 | 0.02
MED10 (UniProt Q9BTT4) | -0.029 | -0.087 | -0.015 | -0.055 | -0.019 | -0.013 | -0.025 | 0.02 | 0.074 | 0.074 | 0.037 | 0 | 0.08 | 0.133 | 0.066 | -0.009 | 0.107 | -0.059 | 0.077 | -0.015
MAP4 (UniProt E7EVA0) | 0.001 | -0.009 | -0.038 | -0.185 | 0.036 | -0.058 | 0.008 | 0.131 | 0.005 | -0.027 | -0.019 | 0.01 | 0.04 | 0.125 | -0.021 | -0.141 | -0.024 | 0.029 | 0.024 | -0.008
METTL7A (UniProt Q9H8H3) | 0.113 | -0.055 | 0.036 | -0.025 | 0.017 | 0.016 | -0.055 | 0.068 | -0.033 | -0.035 | -0.08 | 0.056 | -0.123 | -0.022 | 0.226 | -0.018 | 0.014 | 0.081 | -0.028 | -0.028
LUC7L (UniProt Q9NQ29) | 0.007 | 0.003 | 0.008 | 0.027 | 0.056 | 0.002 | 0.007 | -0.04 | -0.01 | 0.02 | 0.019 | -0.014 | 0.024 | -0.072 | 0.028 | -0.004 | 0.172 | -0.008 | -0.013 | -0.068
MAST4 (UniProt O15021) | 0.019 | 0.423 (active) | 0.04 | 0.061 | -0.032 | -0.075 | 0.032 | -0.173 | -0.023 | 0.049 | -0.085 | -0.049 | 0.051 | -0.126 | -0.017 | 0.121 | -0.204 | 0.059 | -0.001 | -0.015
LRRC40 (UniProt Q9H9A6) | 0.017 | 0.011 | 0.019 | 0.025 | -0.011 | 0.015 | 0.002 | -0.073 | 0.01 | -0.007 | 0.004 | 0.015 | 0.034 | -0.024 | -0.011 | 0.018 | 0.052 | -0.052 | 0 | 0.021
MAPK3 (UniProt P27361) | 0.001 | 0.017 | -0.02 | -0.018 | -0.033 | -0.012 | -0.006 | 0.026 | -0.022 | -0.028 | 0.013 | -0.024 | -0.026 | 0.01 | -0.011 | -0.031 | 0 | 0.026 | 0 | -0.017
MIPEP (UniProt Q99797) | 0.041 | 0.054 | 0.027 | 0.07 | -0.02 | -0.001 | -0.003 | -0.067 | 0.044 | 0.003 | -0.026 | 0.004 | 0.006 | -0.053 | -0.029 | 0.029 | -0.05 | -0.015 | 0.001 | -0.042
KLHL36 (UniProt Q8N4N3) | 0.002 | -0.047 | 0.092 | -0.028 | 0.053 | -0.008 | -0.085 | -0.005 | -0.098 | -0.003 | 0.024 | 0.106 | -0.088 | 0.077 | -0.127 | 0.1 | -0.006 | -0.048 | -0.031 | 0.099
MORC2 (UniProt Q9Y6X9) | 0.065 | 0.02 | 0.054 | -0.035 | -0.039 | -0.001 | -0.026 | -0.037 | 0.072 | 0.004 | 0.049 | 0.01 | 0.054 | 0.022 | 0.002 | -0.006 | -0.041 | 0.008 | 0.042 | 0.037
MAP4 (UniProt P27816) | 0.002 | -0.005 | -0.016 | -0.002 | 0.016 | -0.023 | -0.016 | 0.006 | -0.001 | -0.008 | 0.01 | -0.017 | -0.016 | 0.064 | 0.033 | -0.022 | -0.042 | 0.036 | -0.009 | -0.027
KLC1 isoform 6 (UniProt Q07866) | -0.022 | -0.012 | 0.019 | 0.005 | 0.002 | -0.01 | 0.012 | 0.028 | -0.002 | -0.017 | 0.003 | 0.004 | -0.002 | 0.012 | -0.04 | 0 | 0.019 | -0.063 | 0.015 | -0.011
MARK3 (UniProt P27448) | 0.03 | -0.081 | 0.028 | -0.016 | 0.041 | 0.005 | -0.009 | 0.075 | 0.016 | 0 | -0.003 | 0.036 | -0.001 | 0.038 | 0.042 | 0.005 | -0.114 | -0.237 | -0.015 | -0.228
